Screening data as filed in PubChem BioAssay.
Pf apPOL inh = Pf-apPOL DNA polymerase inhibition | hit rate 0.25% among 210,000 | AID 1794808 | inhibition, % at 10 µM | Recombinant Pf-apPOL, molecular beacon fluorescence, 1.5 h
mHTT-CaM PPI inh = inhibitors of human mutant huntingtin-calmodulin interaction | P42858 | AlphaScreen His-mHTT/GST-CaM binding, luminescence | inhibition, % at 15 µM | hit rate 3.6% among 190,000;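 further: 0% = both proteins with DMSO and 100% = one protein alone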
Active calls of the source: *; i = inactive; nt = not tested or not shown; + = active, no number. Most compounds without a hit are left out; they make up all but 3.6% or so of the library. No stated cut-off is given here; in the data, active means inhibition above about 50%; inactive means the rest.

SMILES	Pf apPOL inh	mHTT-CaM PPI inh
N#Cc1ccc(S(=O)(=O)N2CCC(c3noc(-c4cccc(F)c4)n3)CC2)cc1	0.7	2.8
CN(C)CC(O)Cn1c2ccccc2c2ccccc21 (stereo not drawn)	-9.9	0.6
O=c1sc2ccccc2c(Nc2ccc([N+](=O)[O-])cc2)c1[N+](=O)[O-]	nt	25.0
CC(=O)N1CCc2[nH]c3ccc(C(=O)NCCc4ccc(F)cc4)cc3c2C1	-8.2	52.2*
CCN(CC)CCC(c1ccc(N(C)C)cc1)c1c(OC)cc(OC)c2c1OC(=O)CC2c1ccc(OC)cc1 (stereo not drawn)	-8.7	98.0*
CCN=C1S/C(=C\c2cc3c(cc2Br)OCO3)C(=O)N1CC	6.4	-6.0
O=C(O)c1ccc2c(c1)C1C=CCC1C(c1ccccc1Br)N2 (stereo not drawn)	-0.6	23.0
COc1ccc(C2SCCN2C(=O)c2ccccc2C(=O)O)cc1Br (stereo not drawn)	-0.3	5.0
COc1cc(/C=C(\C#N)c2nc3ccccc3[nH]2)cc2c1OCO2	-3.5	69.4*
OCCN=Cc1c(O)n(-c2c(Cl)cccc2Cl)c2ccccc12	-0.8	85.0*
O=[N+]([O-])c1ccc(Nc2ccc(F)cc2)cc1	-1.5	nt
CC(=O)c1ccc(NC2=C(N3CCCCC3)C(=O)c3ccccc3C2=O)cc1	-12.5	14.0
CNC(=O)N1CCc2[nH]cnc2C1c1ccccn1 (stereo not drawn)	-8.5	93.7*
Cc1cccc(NC(=O)C(=O)NC2CC(C)(C)NC(C)(C)C2)c1	-3.0	-6.7
CCN1C(=O)/C(=C2\C=Cc3ccccc3N2CC)SC1=Nc1ccc(OC)cc1	0.6	55.0*
Cn1ccc2c(-c3cccc4ccccc34)cc3c(c21)C1CCC3O1 (stereo not drawn)	-2.0	29.7
CNC(=O)C1CCc2sc(C(=O)N3CCCCCC3)cc2C1 (stereo not drawn)	1.3	-3.5
COc1cc(/C=C(\C#N)c2nc3ncc(Br)cc3[nH]2)ccc1O	-7.3	55.0*
O=C(Nc1cc(Br)cc2cccnc12)c1ccccc1Br	-4.9	-4.0
COc1ccccc1C(=O)N1CCCC1c1cc(C(C)C)on1 (stereo not drawn)	-9.0	-4.6
COc1cccc(NC(=O)C(=O)NCCCOC(C)C)c1	-8.0	-18.7
O=C(Nc1ccc(Cl)c(Cl)c1)c1ccc(F)c(S(=O)(=O)NCc2ccco2)c1	-4.4	64.0*
O=C(NCc1ccc(F)cc1Cl)C1CCCN(c2nccc3sccc23)C1 (stereo not drawn)	4.9	-0.6
CC1(C(=O)NCc2ccc(F)cc2)CCCN(C(=O)NCc2ccco2)C1 (stereo not drawn)	-3.3	-0.9
Cc1cc(C2CC(C(=O)NCc3cccnc3)CN(C(=O)NC(C)C)C2)ccc1F (stereo not drawn)	-0.2	67.2*
SMILES	Pf apPOL inh	mHTT-CaM PPI inh
CCOc1ccc(-c2noc(C)n2)cc1	6.0	-6.7
CN(CC(=O)N1CCN(Cc2ccccc2)CC1)S(=O)(=O)c1ccc(Cl)cc1	96.6*	7.4
COc1ccc(C(=O)Oc2ccc3c(=O)c(-c4ccc(OC)c(OC)c4)c(C)oc3c2)cc1OC	2.0	-1.6
CCOC(=O)CNC(=O)NCCC1CCN(S(=O)(=O)c2ccc(C)cc2)CC1	-4.7	31.4
CC(C)(O)C#Cc1ccccn1	-3.8	-5.1
COc1cccc(C2CC(C(F)(F)F)n3ncc(C(=O)N4CCCCCC4)c3N2)c1 (stereo not drawn)	-4.9	-0.7
O=C(c1cccc(-c2ccc(-c3cn(C(=O)N4CCCCC4c4ccccc4)nn3)cc2)c1)N1CCCCC1 (stereo not drawn)	2.0	nt
COc1ccc(NC(=O)c2c(NC(=O)CNCCO)sc3c2CCC3)cc1	-0.6	61.5*
COC(=O)C1CCCCN1C(=O)CSc1ccccc1 (stereo not drawn)	3.8	-6.7
c1ccc(-c2nc(-c3ccccn3)nc(-c3ccccn3)n2)nc1	nt	19.2
Cc1ccc(C2=CC(c3cc(Br)ccc3F)n3ncnc3N2)cc1 (stereo not drawn)	-4.4	9.0
Cc1nc(C)c(Cc2ccc(Cl)cc2)c(N2CCN(C(=O)C3CCOC3)CC2)n1 (stereo not drawn)	-1.9	63.8*
CC(C)C(=O)Nc1ccc(C2(C(=O)N3CCCC3)CCCCC2)cc1	7.6	13.1
O=[N+]([O-])c1ccccc1S(=O)(=O)NCCc1ccccc1	-2.3	3.8
Cc1nc2sccn2c(=O)c1NC(=O)c1c(F)cccc1F	0.2	-4.7
COc1ccccc1C1CC(c2cccc(C)c2)=NN1C(=O)CN1CCCCC1 (stereo not drawn)	-1.7	45.2
O=C(Cn1[nH]c(-c2ccccc2)cc1=O)Nc1ccc(Cl)cc1	-1.9	63.0*
S=c1[nH]nc(-c2ccccn2)n1/N=C/c1cccnc1	nt	+
CCC(=O)NC(c1ccc(OC)c(OC)c1)c1cc(Cl)c2cccnc2c1O (stereo not drawn)	-5.6	100.0*
